# In PubChem BioAssay AID720648 (The Scripps Research Institute Molecular Screening Center, 2013):
# About 3,100 (0.84%) of roughly 370,000 compounds were called active. Many of the other results were omitted from the sample, so actives are more common in it than they were. A number with no mark means an inactive call.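 How the source made its calls: active means inhibition above the mean of compounds lying between control limits plus 3 SD, set per campaign (cut at about 8.5% in these data); inactive means the rest.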
# Target: Disintegrin and metalloproteinase domain-containing protein 17 (Homo sapiens) (UniProt P78536)
# Assay: inhibition of ADAM17 peptide cleavage – biochemical, QFRET, primary screen (AID 720648);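 further: 0% = DMSO-only wells as the low control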
# Conditions: recombinant ADAM17, EDANS/DABCYL FRET peptide cleavage; at 6.95 µM; hits give high values
# Chain of Disintegrin and metalloproteinase domain-containing protein 17 (Homo sapiens) (P78536 215-824 limits assumed): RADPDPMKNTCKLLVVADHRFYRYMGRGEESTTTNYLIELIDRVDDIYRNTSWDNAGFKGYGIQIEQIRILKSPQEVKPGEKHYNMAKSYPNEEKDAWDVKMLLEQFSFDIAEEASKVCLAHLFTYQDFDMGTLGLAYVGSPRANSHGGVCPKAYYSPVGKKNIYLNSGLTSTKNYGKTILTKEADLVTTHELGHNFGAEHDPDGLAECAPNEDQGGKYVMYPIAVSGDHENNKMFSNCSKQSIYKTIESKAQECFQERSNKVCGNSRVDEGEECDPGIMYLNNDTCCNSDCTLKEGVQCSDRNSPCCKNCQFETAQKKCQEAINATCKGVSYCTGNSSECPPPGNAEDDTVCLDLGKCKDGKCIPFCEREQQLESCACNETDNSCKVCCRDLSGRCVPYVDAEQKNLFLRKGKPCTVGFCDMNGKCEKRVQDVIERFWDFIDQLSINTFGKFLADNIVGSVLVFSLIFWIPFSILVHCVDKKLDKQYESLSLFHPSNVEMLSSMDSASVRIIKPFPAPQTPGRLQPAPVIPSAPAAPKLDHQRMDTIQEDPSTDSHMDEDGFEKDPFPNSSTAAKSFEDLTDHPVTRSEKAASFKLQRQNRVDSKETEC
row,SMILES,inhibition
1,O=C(CSc1nnc(C2CC2)n1Cc1ccccc1)Nc1cccnc1Cl,-2.91%
2,Cc1ccccc1NC(=O)C1CCN(c2ncccn2)CC1,-12.7%
3,CCOC(=O)c1csc(NC(=O)C2CCCN(S(=O)(=O)c3ccc(Cl)s3)C2)n1 (stereo not drawn),1.07%
4,O=C(CNS(=O)(=O)c1ccccc1F)N1CCN(c2ccccn2)CC1,-2.81%
5,COC(=O)C1CN(Cc2ccc(F)cc2)CCS(=O)(=O)N1Cc1ccc(Cl)cc1 (stereo not drawn),-3.73%
6,COC(=O)C[C@@H]1CC[C@@H]2[C@@H](COc3ccc(NC(=O)Nc4ccc(F)c(F)c4)cc3C(=O)N2C)O1,1.31%
7,Cc1cc(NC(=O)CSCC(=O)NC(C)c2ccccc2)no1 (stereo not drawn),-2.03%
8,C=CC[C@H](CC(=O)N(CCO)Cc1ccccc1)C(=O)N[C@@H](COC(=O)[C@@H](CC=C)Cc1ccc(F)cc1)Cc1ccccc1,13.2% (active)
9,CCOC(=O)C1CCN(C(=O)C(C)(C)NC(=O)Nc2ccc(F)c(F)c2)CC1,0.09%
10,C=CCC[C@@H](Cc1ccc(F)cc1)C(=O)OC[C@H](Cc1c[nH]c2ccccc12)NC(=O)[C@@H](CC=C)CC(=O)N(CCO)Cc1ccccc1,20.9% (active)
11,COc1ccc(C(CNC(=O)c2ccc(S(=O)(=O)Nc3ccccc3C)cc2)N2CCOCC2)cc1 (stereo not drawn),-1.54%
12,COC(=O)C[C@@H]1CC[C@H]2[C@@H](COc3ccc(NS(=O)(=O)CC(F)(F)F)cc3C(=O)N2C)O1,-6.55%
13,O=C(COC(=O)c1ccc(NS(=O)(=O)c2cccs2)cc1O)Nc1ccc(F)cc1,8.44%
14,O=C(Nc1cccc(Cl)c1)OC1CC2CC1[C@H]1CCCCN1[C@H]2Cc1ccccc1 (stereo partly drawn),-2.76%
15,CC(CCN1CCC(C(O)(c2ccccc2)c2ccccc2)CC1)Oc1ccc([N+](=O)[O-])cc1Cl (stereo not drawn),6.8%
16,O=C1CC(c2ccc3c(c2)OCO3)N=C2N(CC3CC3)C/C(=C/c3ccccc3)N12 (stereo not drawn),-2.87%
17,COc1ccc(CN2C(=O)N3Cc4cc(OC)ccc4C3CS2(=O)=O)cc1 (stereo not drawn),-0.79%
18,CN1C[C@]2(C=C3CCCCC3n3c(=O)n(-c4ccccc4)c(=O)n32)N=C1NC(=O)c1ccccc1 (stereo partly drawn),-0.93%
19,C=CCC[C@@H](Cc1ccc(F)cc1)C(=O)OC[C@@H](C)NC(=O)[C@H](CC=C)CC(=O)N(CCO)Cc1ccccc1,0.31%
20,C=CCN(Cc1ccc2c(c1)OCO2)C(C#CC1CC1)C(C)(C)C (stereo not drawn),-5.97%
21,COc1ccccc1C(=O)NCC(=O)OCC(=O)NNC(=O)c1ccc(Br)cc1,13% (active)
22,Cc1ccc(S(=O)(=O)N2C[C@]3(O)C[C@@H]4C(=O)N(c5ccccc5)C(=O)[C@@H]4C[C@]3(OC(=O)NC3CC3)C2)cc1,-1.11%
23,Cc1cc(C)cc(NS(=O)(=O)c2ccc(Oc3ncc(C(F)(F)F)cc3Cl)cc2)c1,10.8% (active)
24,CC(C)Oc1ccc(C2NC(=O)NC2=O)cc1 (stereo not drawn),-3.2%
25,N#CCC[C@H]1CC[C@]2(CCCN(Cc3ccc(Cl)cc3)C2)O1,-4.85%
26,COc1ccc(Cl)cc1NC(=O)c1cccc(N2C(=O)C3CC=CCC3C2=O)c1 (stereo not drawn),-4.89%
27,O=C(CC1SC(=Nc2ccccc2)N(Cc2ccccn2)C1=O)Nc1cccc(Cl)c1 (stereo not drawn),9.62% (active)

row,SMILES,inhibition
1,CN(C)S(=O)(=O)c1cccc(C(=O)N/N=C\c2ccco2)c1,1.33%
2,COc1cccc(CNc2nc(C(F)(F)F)nc3ccccc23)c1,10.3% (active)
3,COc1ccc(CC(=O)c2ccc(O)cc2O)cc1OC,9.65% (active)
4,Clc1ccc(-n2c(COc3ccccc3)nnc2SCc2nc3ccccc3[nH]2)cc1,1.5%
5,C#CCNC(=O)C[C@H]1C[C@@]2(C(=O)OC)C(=C[C@H](C(C)C)O[C@@H]2C2CC2)N(Cc2ccco2)C1=O,-2.14%
6,O=C(NN1C(=O)C2C3C=CC(C4CC34)C2C1=O)c1ccc(Cl)cc1 (stereo not drawn),-30.5%
7,O=C(COC(=O)C1(c2ccc(F)cc2)CCCC1)N1CCNC1=O,-6.77%
8,C#CCCN([C@H](C(=O)OC)C(C)C)S(=O)(=O)c1ccc(F)cc1Br,2.67%
9,COc1cccc(C2CC(c3ccccc3)=NN2S(=O)(=O)c2ccccc2)c1OC (stereo not drawn),14% (active)
10,COc1cccc(NC(=O)CCNS(=O)(=O)c2ccc3c(c2)oc(=O)n3C)c1,-2.66%
11,CCCCNC(=O)C[C@@H]1C(=O)N(CCc2ccc(Cl)cc2)C2=CCCC[C@]21C(=O)OCC,-1.53%
12,COc1ccc(-n2c(SCC(=O)NC3CCCC3)nnc2-c2ccncc2)cc1,-3.54%
13,COC(=O)c1cccc(Cn2ccc3ccc(-c4ccc5ccn(C(=O)c6ccccc6C)c5c4)cc32)c1,-5.84%
14,CC(C)CNS(=O)(=O)CC1NCCc2ccccc21 (stereo not drawn),-3.23%
15,O=C(OC12CCCN(C1)/C(=C/c1ccccc1)C2)c1ccco1 (stereo not drawn),6.28%
16,CS(=O)(=O)Nc1cccc(C2=NN(S(=O)(=O)c3ccccc3)C(c3cccs3)C2)c1 (stereo not drawn),8.71% (active)
17,CCN(CC)C(=O)CC[C@@H]1CC[C@]2(CCCN(S(=O)(=O)C3CCCCC3)C2)O1,-0.83%
18,CCOc1ccc(OCC)c(-c2c(=O)n(OCc3ccc(Cl)cc3)c3ccccc3[n+]2[O-])c1,9.36% (active)
19,CC1CC(=O)N(CC(=O)Nc2cccc(Cl)c2)c2ccccc2S1(=O)=O (stereo not drawn),0.03%
20,O=C(CSc1nc2ccccc2s1)NN=Cc1ccc(O)cc1O,3.8%
21,O=C(CSc1nc2ccccc2n1Cc1ccccc1)NNC(=S)Nc1ccccc1,5.43%
22,COc1ccc(NS(=O)(=O)c2ccc(C)c(C(=O)NCC(c3cccs3)N3CCOCC3)c2)cc1 (stereo not drawn),-1.97%
23,CCOC(=O)[C@]12CCCC=C1N(Cc1ccc(OC)cc1)C(=O)[C@@H]2CC(=O)N1CCOCC1,-0.05%
24,COc1ccc(C(=O)C2CCCN(C(=O)c3ccc(OC)o3)C2)c(C)c1 (stereo not drawn),-0.93%
25,O=C(COC(=O)c1ccccc1)Nc1ccccc1Sc1ccccc1,9.99% (active)
26,CCOC(=O)N1CCN(C(=O)C[C@H]2C[C@@]3(C(=O)OC)C(=C[C@H](C(C)(C)C)O[C@@H]3C)N(Cc3ccc(Cl)cc3Cl)C2=O)CC1,2.67%
